In the library only some 3.6% were active in any assay of this set; here they are far more common.
AmpC detergent – qHTS Inhibitors of AmpC Beta-Lactamase (assay with detergent). P00811. AID 485294, 2010. Potency, µM (highest dose often 114 µM), most hits filed as inhibitors. hit rate 0.041% among 370,000. AmpC hydrolysis of nitrocefin, absorbance 480 nm, 0.01% Triton; further: nearly all actives have a fitted effect of over 25% in size
Target sequence (P00811 whole entry, looked up): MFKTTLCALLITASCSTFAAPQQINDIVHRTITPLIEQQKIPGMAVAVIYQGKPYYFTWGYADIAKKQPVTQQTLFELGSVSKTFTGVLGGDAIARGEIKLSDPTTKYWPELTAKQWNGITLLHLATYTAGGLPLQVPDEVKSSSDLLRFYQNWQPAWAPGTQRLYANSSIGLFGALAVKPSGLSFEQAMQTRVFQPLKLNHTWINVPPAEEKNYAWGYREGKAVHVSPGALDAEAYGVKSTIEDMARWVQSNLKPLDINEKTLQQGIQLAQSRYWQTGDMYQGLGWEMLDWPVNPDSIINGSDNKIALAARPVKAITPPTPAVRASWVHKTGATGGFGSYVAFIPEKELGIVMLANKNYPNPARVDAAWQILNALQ
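20 mM phosphate pH 7.0 + 0.01% (detergent screen) or 0.0001% Triton X-100; 5.3 nM AmpC reagent; cpd preinc 15 min RT; nitrocefin (800 uM stock) to start; A480 q20 s × 4 min; Activity was normalised to no-enzyme and no-compound control wells.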
AmpC inh no detg – qHTS Inhibitors of AmpC Beta-Lactamase (assay without detergent); P00811; AmpC nitrocefin hydrolysis, absorbance 480 nm, 0.0001% Triton; Potency, µM (series often up to 57.1 µM), most hits filed as inhibitors; hit rate 0.52% among 330,000; further: nearly all actives have a fitted effect of over 20% in size
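20 mM phosphate pH 7.0 + 0.01% (detergent screen) or 0.0001% Triton X-100; 5.3 nM AmpC reagent; cpd preinc 15 min RT; nitrocefin (800 uM stock) to start; A480 q20 s × 4 min; Activity was normalised to no-enzyme and no-compound control wells.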
Giardia FBPA inh – qHTS Assay for Inhibitors of Fructose-1,6-bisphosphate Aldolase from Giardia Lamblia | purified Giardia FBPA | Potency, µM (series often up to 59.6 µM), most hits filed as inhibitors | hit rate 0.71% among 290,000; further: nearly all actives have a fitted effect of over 55% in size
Target sequence (A8B2U2 whole entry, looked up): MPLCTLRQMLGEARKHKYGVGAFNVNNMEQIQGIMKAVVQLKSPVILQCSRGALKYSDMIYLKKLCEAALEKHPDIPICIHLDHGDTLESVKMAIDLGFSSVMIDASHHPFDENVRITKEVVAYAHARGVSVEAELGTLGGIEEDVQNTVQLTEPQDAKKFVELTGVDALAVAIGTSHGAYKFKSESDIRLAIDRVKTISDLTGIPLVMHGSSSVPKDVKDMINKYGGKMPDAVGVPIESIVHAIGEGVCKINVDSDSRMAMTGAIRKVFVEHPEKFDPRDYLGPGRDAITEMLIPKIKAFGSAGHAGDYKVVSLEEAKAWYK
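40 nM FBPA preincubated 10 min at RT with compound (up to 57.5 uM final), then substrate plus GAPDH/TPI/NAD/arsenate coupling and diaphorase/resazurin added. Fluorescence read after 20 min at RT, 525/598 nm.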
Sm TGR block – qHTS Assay for the Inhibitors of Schistosoma Mansoni Peroxiredoxins; purified TGR, DTNB reduction, TNB absorbance 405 nm; Potency, µM (titrated, usually from 114 µM), hits mostly inhibitors; hit rate 3% among 360,000; AID 485364, 2010; further: nearly all actives have a fitted effect of over 60% in size
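TGR 20 nM + NADPH 100 uM (dispensed conc.), cpd preinc 15 min RT; start with NADPH (500 uM addition) then DTNB (15 mM addition). Kinetic TNB absorbance, 405 nm filter. Four-parameter Hill fit across titration.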
Each line names hits and unclear results; the compound was inactive in the other large screens. The call rests on the fitted dose curve; in most records, active means well fitted curve in the direction sought with a large enough effect; inconclusive means small, poorly fitted or top-dose-only effect, or another doubt; inactive means no such curve, though single readings can be large; an effect the other way counts as inactive or inconclusive.

Cc1cc(/C=C2\SC(=S)NC2=O)c(C)n1-c1ccccc1	none
COc1cccc(/C=N/N2CCOCC2)c1O	none
CCC1C/C(=C/c2ccco2)C(=O)/C(=C/c2ccco2)C1 (stereo not given)	AmpC detergent inconclusive, Sm TGR block 20µM
CCOC(=O)N1CCC(Nc2c(NCCCN(CC)CC)c(=O)c2=O)CC1	none
COCCNC(=O)Cn1c(=O)n(-c2ccc(C)c(C)c2)c(=O)c2c3c(sc21)CCCCC3	none (no result: AmpC inh no detg, Giardia FBPA inh)
O=CN1CCN(C2CC(=O)N(c3ccc(Br)cc3)C2=O)CC1 (stereo not given)	AmpC detergent inconclusive, Sm TGR block inconclusive
COc1c(C)cc(C(=O)C2CCCN(C3CCOCC3)C2)cc1C (stereo not given)	Sm TGR block 13µM
CCn1nc(C)c(Br)c1C(=O)Sc1ccccc1Cl	Sm TGR block 8.9µM
Cc1ccc(C)c(NS(=O)(=O)c2cc3c4c(c2)CC(=O)N4CCC3)c1	AmpC detergent inconclusive (no result: Giardia FBPA inh)
Cc1ccc(-n2cnc3cc(C(=O)NC4CCCCCC4)ccc32)cc1Cl	none (no result: AmpC inh no detg, Giardia FBPA inh)
CCN1C(=O)/C(=C2/C(=O)N3c4c(cc(OC(C)=O)cc42)C(C)=CC3(C)C)SC1=S	none
CSc1ccc(C2C(C#N)=C(N)Oc3c2ccc(=O)c2c(C)oc(C)c32)cc1 (stereo not given)	Giardia FBPA inh inconclusive, Sm TGR block 28µM
O=C(COC(=O)CNC(=O)c1ccc(Cl)cc1Cl)Nc1cccc(S(=O)(=O)N2CCCC2)c1	Sm TGR block 50µM (no result: Giardia FBPA inh)
NC(=O)c1nnsc1Sc1c(C(N)=O)nnn1-c1cccc(N)c1	AmpC detergent inconclusive, Sm TGR block inconclusive
COc1ccc(S(=O)(=O)NNC(=O)c2ccc(-n3c(C)ccc3C)cc2)cc1	Sm TGR block 10µM
CCC(CC)c1nn2c(N)c(/C=C3\C=Nc4ccccc43)c(=O)nc2s1	none
COc1ccc(-c2ccc(CCC(=O)O)n2-c2ccccc2C(F)(F)F)cc1	Sm TGR block inconclusive (no result: AmpC inh no detg, Giardia FBPA inh)
Cc1cccc(NC(=S)N/N=C2/CCCCc3ccccc32)c1	AmpC inh no detg 32µM
O=S(=O)(c1ccc(Cl)c(NC(=S)Nc2cccc(O)c2)c1)N1CCOCC1	Sm TGR block 11.2µM
Cc1nnc(NC(=O)C2CCN(S(=O)(=O)c3cc([N+](=O)[O-])ccc3Cl)CC2)o1	Sm TGR block 35µM (no result: Giardia FBPA inh)
COCCCNC(=O)Cn1c(=O)n(-c2ccc(C)c(C)c2)c(=O)c2c3c(sc21)CCCCC3	Sm TGR block 89µM (no result: AmpC inh no detg, Giardia FBPA inh)
COc1ccc(C(=O)CSc2nnc(CN3CCCCC3)n2-c2ccc(Cl)cc2)cc1OC	AmpC detergent inconclusive
O=C1NC(=O)N(c2ccccc2)C(=O)/C1=C/c1ccc(Sc2ccccc2)o1	Sm TGR block 25µM
Cc1ccc(C)c(SCC(=O)Nc2ccc(C)c(S(=O)(=O)N3CCOCC3)c2)c1	Sm TGR block 45µM (no result: Giardia FBPA inh)
CCOC(=O)c1c(C)oc2ncnc(N3CCN(c4ccccc4F)CC3)c12	none (no result: AmpC inh no detg, Giardia FBPA inh)
COCCNC(=O)CN(Cc1cccs1)C(=O)CCC(=O)Nc1nccs1	none
CCCCC(=O)OCC(=O)c1[nH]c(C)c(C(C)=O)c1C	none
CN1CCN(Cc2c(O)ccc3cc(Br)ccc23)CC1	Sm TGR block 3.5µM
CCc1ccc(NS(=O)(=O)c2ccc3oc(=O)c4ncn(CC)c4c3c2)cc1	none (no result: AmpC inh no detg, Giardia FBPA inh)
CCOc1ccc(N2C(=O)CC(Sc3nnnn3-c3ccccc3)C2=O)cc1 (stereo not given)	Sm TGR block 10µM
O=C(O)C1C2C=CC(O2)C1C(=O)NCCCn1ccnc1 (stereo not given)	Sm TGR block 50µM
CC(C)(C)C1CCc2c(sc(NC(=O)c3noc4c3CCCC4)c2C#N)C1 (stereo not given)	none (no result: AmpC inh no detg, Giardia FBPA inh)
N#C/C(=C\c1ccc[nH]1)C(=O)c1ccccc1	none
CCCCCCn1c(C(C)NC(=O)c2ccco2)nc2ccccc21 (stereo not given)	Sm TGR block 39.8µM
COc1ccc(-c2nnc3n2N=C(c2ccc(OC)c(OC)c2)CS3)cc1	none (no result: AmpC detergent, AmpC inh no detg, Sm TGR block)
CCc1ccc(NC(=O)CSCc2ccc(C(=O)O)cc2)cc1	none
CC(C)C[C@H](NC(=O)[C@H](CO)NC(=O)[C@H](C)NC(=O)[C@H](CCCN=C(N)N)NC(=O)[C@H](CCCN=C(N)N)NC(=O)[C@@H](N)CC(C)C)C(=O)NCC(=O)O	none (no result: AmpC detergent, AmpC inh no detg, Sm TGR block)
COc1cc(OC)cc(-c2nnc(NC(=O)CCS(=O)(=O)c3ccccc3)o2)c1	Sm TGR block 32µM (no result: Giardia FBPA inh)
Cc1ccc(CNC(=O)CCCn2c(=O)c3ccccc3n(CC(=O)Nc3ccc(C)c(C)c3)c2=O)cc1	none (no result: AmpC inh no detg, Giardia FBPA inh)
Cc1cccc(C2CC(c3ccc(Cl)cc3)Nc3nc(N)nn32)c1 (stereo not given)	AmpC detergent inconclusive, AmpC inh no detg 3.5µM
CC1CN(C(=O)c2ccc(OC3CCN(Cc4ccccn4)CC3)cc2)CCN1C (stereo not given)	AmpC detergent inconclusive
O=C1NC(=O)N(c2cccc(Cl)c2)C(=O)/C1=C\c1ccc(Sc2nc3ccccc3[nH]2)o1	AmpC inh no detg 22µM, Sm TGR block 7.1µM
O=S(=O)(Nc1nc2ccccc2s1)c1ccc(Br)s1	AmpC detergent inconclusive, AmpC inh no detg 32µM
Cc1ccc(S(=O)(=O)CNC(=S)c2cccc(C)c2)cc1	Sm TGR block 3.5µM
CCNC(=S)Nc1cc(-c2ccc(Cl)cc2)[nH]n1	Sm TGR block 0.891µM
O=C(NNc1ccccc1[N+](=O)[O-])Nc1cccc(Cl)c1	AmpC detergent inconclusive
O=C(NCc1ccco1)C1CC(c2ccccc2C(F)(F)F)=NO1 (stereo not given)	Sm TGR block 20µM
O=c1c2ccccc2nc(/C=C/c2ccc([N+](=O)[O-])cc2)n1CCCO	AmpC detergent inconclusive
COc1ccccc1NS(=O)(=O)c1ccc(C(=O)N2CCCC(C(F)(F)F)C2)cc1 (stereo not given)	none (no result: Giardia FBPA inh)
CCc1ccc(C2CC(c3cccc(Cl)c3)n3nc(N)nc3N2)cc1 (stereo not given)	AmpC detergent inconclusive
O=C(O)C1C2CCC(C2)C1C(=O)NCCCn1ccnc1 (stereo not given)	none
Cc1ccc(NC(=O)C2(S(=O)(=O)c3ccc(C)cc3)CC2)cc1	AmpC detergent inconclusive
COc1cc([C@H]2Oc3c(OC)cc(CCCO[C@@H]4O[C@H](CO)[C@@H](O)[C@H](O)[C@H]4O)cc3[C@@H]2CO)ccc1O	none (no result: Giardia FBPA inh)
Cc1ccccc1-c1nc(CS(=O)(=O)CC(=O)NC2CCCC2)c(C)o1	Sm TGR block 40µM

Bioassay records from PubChem BioAssay.
